Experiments:
Type in all cases: functional
[1] = molecular target: Solute carrier family 2, facilitated glucose transporter member 1 (Homo sapiens) (UniProt P11166); test: ST_JUDE_LEISH: Cytotoxicity at 2uM final concentration against transgenic Leishmania Mexicana promastigotes LmGLUT1 that are glucose transport deficient and complemented with the human glucose transporter GLUT1. Activity is measured by DNA content using SYBR green in vitro
[2] = molecular target: Hexose transporter 1 (Plasmodium falciparum) (UniProt O97467); test: ST_JUDE_LEISH: Cytotoxicity at 2uM final concentration against transgenic Leishmania Mexicana promastigotes LmPfHT that are glucose transport deficient and complemented with the Plasmodium falciparum hexose transporter. Activity is measured by DNA content using SYBR green in vitro
[3] = molecular target: Glucose transporter (Leishmania mexicana) (UniProt O61059); test: ST_JUDE_LEISH: Cytotoxicity at 2uM final concentration against transgenic Leishmania Mexicana promastigotes LmGT2 that are glucose transport deficient and complemented with the L. Mexicana glucose transporter 2. Activity is measured by DNA content using SYBR green in vitro

Chain of Solute carrier family 2, facilitated glucose transporter member 1 (Homo sapiens) (P11166 whole entry): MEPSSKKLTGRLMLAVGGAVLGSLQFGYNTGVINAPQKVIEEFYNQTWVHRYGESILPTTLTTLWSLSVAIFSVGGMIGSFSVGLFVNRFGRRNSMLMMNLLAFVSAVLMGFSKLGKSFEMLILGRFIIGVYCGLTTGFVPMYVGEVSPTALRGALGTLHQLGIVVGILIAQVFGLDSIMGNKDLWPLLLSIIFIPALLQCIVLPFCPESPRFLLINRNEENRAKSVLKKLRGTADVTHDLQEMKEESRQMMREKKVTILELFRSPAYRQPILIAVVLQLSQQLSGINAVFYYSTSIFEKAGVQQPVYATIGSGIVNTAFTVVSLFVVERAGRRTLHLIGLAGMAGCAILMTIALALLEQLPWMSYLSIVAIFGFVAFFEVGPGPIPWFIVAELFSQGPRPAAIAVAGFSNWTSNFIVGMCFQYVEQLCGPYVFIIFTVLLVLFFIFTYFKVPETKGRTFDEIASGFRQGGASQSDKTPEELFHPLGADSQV

SMILES	inhibition [1] [%]	inhibition [2] [%]	inhibition [3] [%]
COc1ccc2nc(-c3ccc(C(=O)NCCCN4CCN(c5cc(Cl)ccc5OC)CC4)cc3)[nH]c2c1	0.75	0.77	-0.2
Cc1cccc(OC2CCN(c3ncc(C(=O)NCCCN4CCCC4=O)cc3Cl)CC2)c1	0.59	2.47	0.99
CNC(=O)c1cnc(Nc2ccc(OCC(O)CN(C)C)cc2)nc1Nc1cccc(Br)c1 (stereo not given)	11.4	11.1	9.84
COc1cc2nc(N3CCC(CNC(=O)c4ccc(-c5ccc(C(=O)N(C)C)cc5)c(OCCO)c4)CC3)nc(N)c2cc1OC	2.82	3.22	2.26
O=C(NCc1ccccc1)Nc1cccc(-c2cccc(-c3nc4cc(C(F)(F)F)ccc4[nH]3)c2)c1	4.49	4.71	6.02
Cc1cc(N[C@@H](Cc2ccccc2)C(=O)NCCOc2ccccc2)nc(NCc2ccccc2C)n1	7.28	7.01	4.21
CCn1c(-c2nonc2N)nc2c(-c3cccc(Cl)c3)ncc(OCCCNCCc3c[nH]cn3)c21	4.7	4.78	3.45
CC1(C)NC(N)=NC(=N)N1OCCSc1ccc(Cl)c(Cl)c1	5.92	7.48	9.66
CN(C)CC(=O)NCC(NCCCNc1cc(=O)c2ccccc2[nH]1)c1cc(Br)cc(Br)c1 (stereo not given)	5.5	5.13	5.64
N#Cc1cccc(COC(=O)C2=C(COc3ccccc3Cl)NC(=O)NC2c2c[nH]c3cnccc23)c1 (stereo not given)	9.04	6.63	6.83
Cc1[nH]c(C)c(-c2ccc(-c3ccc(OC(F)(F)F)cc3)nc2)c(=O)c1Br	9.71	8.43	8.85
COc1ccc2ncc(F)c([C@H](O)CN3CCC(NCc4cc5c(cn4)OCCO5)CC3)c2c1	6.21	6.52	2.51
CCC[C@@H]([C@@H](CC1CCCCC1)C(=O)N[C@H](C(=O)Nc1nccs1)[C@@H](C)OCc1ccccc1)N(O)C=O	6.17	3.62	2.53
CN(Cc1cccc(O)c1)C1CCN(c2cc(NC(=O)c3cccc(F)c3)ccn2)CC1	0.01	1.18	1.33
N#Cc1ccc(CN2CCC(Oc3ccc(NC(=O)c4cccs4)cc3Cl)CC2)cc1	5	10.5	8.03
COc1cccc(C(O)CNc2ccnc(Nc3ccc(Cl)cc3)n2)c1 (stereo not given)	6	5.73	1.85
OCC1CCN(Cc2ccc(-c3ccc(-c4nc5cc(C(F)(F)F)ccc5[nH]4)s3)cc2)CC1	1.82	0.23	1.7
O=C(NCCc1ccccc1)c1cc(-c2cccnc2)cnc1NCC1CC1	3.62	6.01	1.98
O=C(Nc1ccc(OC2CCN(Cc3ccc(F)cc3)C2)cc1)c1cccs1 (stereo not given)	-3.81	-1.65	-0.11
CC(C)(C)c1ccc(NC(=O)c2ccc(CN3CCCN(Cc4ccc(F)cc4)CC3)cc2)cc1	2.24	-1.93	1.74
CC(C)(C)c1ccc(CN2CCC(NC(=O)c3ccc(-c4cccc(F)c4)s3)CC2)cc1	-0.34	-2.33	2.67
CC(C)CNCc1ccc(-c2ccc(CN(CCCN3CCN(C)CC3)C(=O)/C=C/c3ccccc3)cc2)cc1	8.73	6.1	3.32
Nc1nc(N)c2cc3ccc(OCc4ccccc4)cc3nc2n1	12.2	9.05	6.89
O=C(/C=C/c1ccc(F)cc1)NC1CCC(CCN2CCCN(c3ccc(C(F)(F)F)cn3)CC2)CC1 (stereo not given)	1.97	-0.46	-1.02

SMILES	inhibition [1] [%]	inhibition [2] [%]	inhibition [3] [%]
Cc1ccc(NC(=O)c2cccc(CN3CCCN(Cc4cccc(O)c4)CC3)c2)cc1F	7.48	8.09	1.34
CN1CCC(NCc2cccc(-c3cnc(NCc4ccccc4)nc3)c2)CC1	0.74	2.79	1
CC(CO)(CO)NCc1cc2ccc3ccsc3c2c2ccccc12	77.1	71.3	48
CCCCCN1CCC(NC(=O)c2ccc(C(=O)Nc3ccc(C(C)C)cc3)cc2)CC1	-0.86	-0.06	-5.29
Oc1ccccc1CNCC12CC3CC(CC(C3)C1)C2	3.18	2.08	2.13
O=C(NCCc1ccccc1)N(Cc1ccc(-c2cccc(CN3CCNCC3)c2)cc1)C1CCN(Cc2ccccc2)CC1	1.57	1.61	0.74
O=C(NCC1CCC(CNCCCc2ccccc2)CC1)c1cc(Cl)cc(Cl)c1 (stereo not given)	1.46	0.53	1.72
NOCCCOc1ccc(Cl)cc1	4.86	3.73	3.9
COCCSc1nc2scc(C)c2c(=O)n1Cc1cccc(OC)c1	3.26	4.92	4.9
COc1cccc(NC(=O)NC2CCN(CCCCCNC(=O)/C=C/c3ccc(Cl)c(Cl)c3)CC2)c1	0.13	0.47	3.52
CCNC[C@H]1CCCN1CCOc1ccc(-n2cnc3cc(-c4ccc(Cl)cc4)sc3c2=O)cc1OC	-0.44	-1.99	-2.28
COc1cc(C(=O)NC2CCN(Cc3ccccc3)CC2)ccc1-c1nc2cc(Cl)c(C)cc2[nH]1	10.1	9.26	5.5
Oc1ccc(CCNCCCCCCNCCc2ccc(-c3ccccc3)cc2)cc1O	1.33	1.69	1.57
O=C(CCCc1ccccc1)Nc1cccc(N2CCC(N3CCN(c4ccccc4O)CC3)CC2)c1	11.8	7.32	7.72
Cc1nc(-c2ccc3c(c2)CCN(CCC2CCC(NC(=O)c4cc5cccc(Cl)c5[nH]4)CC2)CC3)no1 (stereo not given)	0.58	7.07	6.97
CCc1ccc(CN2CCC(CNC(=O)c3cc(-c4cccc(Cl)c4)cs3)C2)cc1 (stereo not given)	-0.66	-0.84	-4.94
COC(=O)c1ccc2[nH]cc(C3CCN(CCC4CCN(C(=O)/C=C/c5ccc(Cl)c(Cl)c5)CC4)CC3)c2c1	6.59	4.72	5.91
O=C(Nc1ccc(Cl)c(Cl)c1)N1CCC(NCc2cccc([N+](=O)[O-])c2)CC1	4.54	1.1	3.26
CS(=O)(=O)CCNCc1cccc(-c2cc3c(Nc4ccc(OCc5cccc(F)c5)c(Cl)c4)ncnc3s2)c1	-0.25	-0.11	-2.47
CCN(CC)CCCN(CCCN(CC)CC)c1cc(C)nc(Nc2ccc(Br)cc2)n1	0.34	0.99	-0.4
CN1CCN(c2ccc(CNc3ccc4ncc(-c5cccc(OC(F)(F)F)c5)n4n3)cc2)CC1	-2.82	-3.7	-2.5
Cc1[nH]c2ccc(C#N)cc2c(=O)c1Br	2.13	1.62	1.31
Cc1ccc(CN2CCN(c3cc4c(cc3Cl)CCN4C(=O)Cc3ccc(NC(=O)c4ccc(C(F)(F)F)cc4)cc3)CC2)cc1	6.58	5.46	1.59
CC(C)Oc1ccc(N2CCN(CCCCNC(=O)c3ccc(NC(=O)c4ccc(Cl)cc4)cc3)CC2)c(OC(C)C)c1	1.62	2.05	1.44

SMILES	inhibition [1] [%]	inhibition [2] [%]	inhibition [3] [%]
c1cc(-c2ccc(CN3CCCCC3)cc2)cc(-c2nc3ccccc3[nH]2)c1	1.85	0.49	0.96
CN1CCC(NC(=O)c2cc(Oc3ccc4c(c3)CCN4C(=O)Nc3cccc(C(F)(F)F)c3)ccn2)CC1	3.67	6.55	1.74
Cc1c(C2CCN(CCCCNC(=O)c3ccc(-c4ccc(C#N)cc4)cc3)CC2)c2ccccc2n1CCO	3.84	0.33	3.72
Clc1ccc(OCCC2CCN(CCCCCCN3CCCCC3)CC2)cc1Cl	10.8	4.99	17
O=C(NC1CCCCN(Cc2ccccc2O)C1)c1ccc(-c2ccccc2)cc1 (stereo not given)	2.73	2.62	2.4
Cc1nn(-c2ccc(Cl)cc2)c2[nH]c(CN3CCN(c4cccc(Cl)c4)CC3)cc(=O)c12	20.2	21	17
N#Cc1cnc2cc(-c3cnc(CNCCN4CCOCC4)s3)ccc2c1Nc1ccc(Oc2ccccc2)cc1	1.96	3.38	1.64
CC(C)[C@H](NC(=O)c1ccc(O)c(-c2ccc(Cl)c(Cl)c2)c1)C(=O)NCCN(C)C	0.25	0.6	1.16
O=C(/C=C/c1ccc(Cl)c(Cl)c1)NCCCCCN1CCCC(C(=O)Nc2ccc(Cl)cc2)C1 (stereo not given)	3.76	5.09	2.58
CN(C)CCN(C)Cc1ccc(-c2ccc(NC(=O)c3cccc(C#N)c3)cc2)cc1	3.64	2.58	0.19
Cc1ccc(N2C(=O)C3C(C2=O)C2(c4ccccc4)C(=O)C3(c3ccccc3)C(c3ccccc3)=C2c2ccccc2)c(C)c1 (stereo not given)	6.28	4.9	3.25
CS(=O)(=O)c1ccc(CNCc2cccc(-c3cccc(-c4nc5cc(C(F)(F)F)ccc5[nH]4)c3)c2)cc1	5.54	5.92	3.97
Cc1cc2ncc(C(N)=O)c(Nc3ccc(N4CCOCC4)cc3)c2cc1S(C)(=O)=O	1.97	3.83	5.19
Cc1cnccc1/C=C/c1cccc(OCCN2CCc3ccc(S(C)(=O)=O)cc3CC2)c1	1.95	2.77	1.68
O=C(NCc1cccc(C(F)(F)F)c1)c1ccc(CNC(=O)c2ccc(O)c(-c3ccc(Cl)c(Cl)c3)c2)cc1	5.02	2.57	3.47
CCN(CC)CCCC(C)Nc1c2ccccc2nc2c1ccc1ccccc12 (stereo not given)	7.99	3.26	7.76
O=C(NCCCCN1CCN(c2cccc3c2CCCC3)CC1)c1ccc(NC(=O)c2ccc(Cl)cc2)cc1	3.35	1.45	1.92
Cc1ccc(O)cc1Nc1ccnc2cc(-c3ccccn3)ccc12	5.99	4.26	3.28
FC(F)(F)c1ccc(/C=C/c2cncnc2Nc2ccc3[nH]c(Cc4ccccc4)nc3c2)cc1	4.97	6.03	3.94
O=C(NC1CCN(Cc2ccccc2)CC1)c1ccc(-c2nc3cc(Cl)c(F)cc3[nH]2)cc1	1.14	0.15	2.45
O=C(Nc1cc2cc(-c3ccc(CN4CCCCC4)cc3)ccc2n2cnnc12)NC1CCCC1	22.1	6.44	3.67
Nc1nc(-c2ccccn2)nc(-n2nc(-c3cccc(C(F)(F)F)c3)cc2N)n1	3.56	2.31	1.29

Source: ChEMBL document CHEMBL3433997, “St. Jude Leishmania screening dataset” (2016)
